Assay outcomes as filed in PubChem.
Pf growth 96h: Primary qHTS for delayed death inhibitors of the malarial parasite plastid, 96 hour incubation; AID 504834, 2011; Potency, µM (highest dose often 28.7 µM), usual class: inhibitors; P. falciparum luciferase reporter growth, 96 h; hit rate 6.9% among 320,000
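Compounds incubated with erythrocytes infected by luciferase-expressing P. falciparum (2% hematocrit, 0.05% parasitemia final) for 96 hours, 37 C in 5% CO2. Growth inhibition scored as decreased luciferase luminescence.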
Pf growth 48h: Primary qHTS for delayed death inhibitors of the malarial parasite plastid, 48 hour incubation; Potency, µM (highest dose often 28.7 µM), most hits filed as inhibitors; hit rate 5.9% among 310,000; P. falciparum luciferase growth in erythrocytes, 48 h
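Cell-based growth assay: transgenic P. falciparum expressing firefly luciferase, cultured in red cells within RPMI 1640 containing 0.5% w/v Albumax, 24 mM bicarbonate and gentamycin. A drop in luciferase activity indicates inhibition.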
Shiga inhibitor: A qHTS for Small Molecule Inhibitors of Shiga Toxin. hit rate 9.2% among 290,000. AID 2315, 2010. Vero cells, Shiga toxin protein synthesis inhibition reporter. inhibition, % at 38.7 µM; in the data active = inhibition mostly above about 28%, no sharp cut-off; inactive = mostly below about 43%
SARS PLP yeast: qHTS of Yeast-based Assay for SARS-CoV PLP. S. cerevisiae expressing SARS-CoV PLpro, growth rescue. Potency, µM (doses to about 32.9 µM), most hits filed as activators. hit rate 0.19% among 330,000. AID 485353, 2010; calls by dose curve; also: nearly all actives have a fitted effect of over 55% in size
CHX counter: Cycloheximide Counterscreen for Small Molecule Inhibitors of Shiga Toxin. cell reporter, cycloheximide protein synthesis inhibition counterscreen. max response, %. hit rate 12% among 300,000; in the data active = max response mostly above about 13%, no sharp cut-off; inactive = mostly below about 14%; also: read at 38.3 µM for the half of the compounds with a filed dose
NS1 inh: qHTS Assay for Inhibitors of Influenza NS1 Protein Function. AID 2326, 2010. hit rate 0.4% among 270,000. Potency, µM (series often up to 46.1 µM); calls by dose curve; also: actives are rising curves; nearly all actives have a fitted effect of over 50% in size
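Compounds were scored for reversing the slow growth caused by influenza A NS1 in S. cerevisiae, measured by optical density at 600 nm. Assay medium contained 2% galactose at pH 6.0; NS1-free yeast of the same strain were the positive control.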
Of the large screens only hits and unclear results are named; the others gave an inactive call. This is a sample that favours compounds with a hit; in the whole collection about 21% have one here. Unless noted, calls follow the shape of the dose curve; as a rule, active = well fitted inhibition curve with a large enough effect; inconclusive = small, poorly fitted or top-dose-only effect, or another doubt; inactive = no such curve, though single readings can be large or run the other way.

CCn1c(SCC(=O)Nc2ncc(C(F)(F)F)cc2Cl)nnc1-c1cccc(C)c1	none
Nc1cccc(Oc2ccc3c(c2)C(=O)N(CC2CCCO2)C3=O)c1 (stereo not drawn)	Shiga inhibitor 82, CHX counter 35
Cc1ccc(N2CC(C(=O)OCC(=O)c3ccc[nH]3)CC2=O)cc1 (stereo not drawn)	none (no result: Shiga inhibitor, CHX counter, NS1 inh)
O=c1cc(-c2ccccc2Cl)oc2c([N+](=O)[O-])ccc(O)c12	none (no result: Pf growth 96h, Pf growth 48h, SARS PLP yeast, NS1 inh)
COc1cc2ccccc2cc1C(=O)Nc1ccc(C)cc1	Pf growth 48h inconclusive, CHX counter 25.8
CCn1c(=O)c(C(=O)NNS(=O)(=O)c2ccc(Br)cc2)c(O)c2ccccc21	none
O=C(C1=C[C@@H](c2ccccc2)C[C@@H](OCc2ccc(CO)cc2)O1)N1CCCCCCC1	Pf growth 96h 8.28µM, Pf growth 48h inconclusive
Cc1c(C(=O)N2CCN(Cc3ccccc3)CC2)oc2c1C(=O)CC(C)(C)C2	Pf growth 48h inconclusive
Cn1c(NCc2ccco2)nc2ccccc21	CHX counter 12
CSc1nc(N)nc(SCC(=O)OC(C)C)c1C#N	none
O=C(NC12CC3CC(CC(C3)C1)C2)N1CCC(n2nnc3ccccc32)CC1	Pf growth 96h 9.28µM, Pf growth 48h inconclusive
CC(C)[C@H](NC(=O)C1CCN(S(=O)(=O)c2ccccc2)CC1)C(=O)NCc1ccc(F)cc1	Pf growth 96h inconclusive
CCCCS(=O)(=O)N1CCC(C(=O)Oc2ccc(Cl)cc2)CC1	none
COC(=O)c1cc(S(=O)(=O)NCc2cccc(Br)c2)c[nH]1	Pf growth 96h 9.3µM
COC(=O)Cc1ccc(NC(=S)NCC(C)C)cc1	CHX counter 16.2
COc1cc2ncc(C(=O)c3ccccc3)c(N3CCN(Cc4ccccc4)CC3)c2cc1OC	Pf growth 96h inconclusive, Pf growth 48h 4.7µM
COc1ccccc1-c1noc(CCC(=O)Nc2ccccc2Cl)n1	Pf growth 96h inconclusive, CHX counter 19
COc1ccc(CC(=O)N(C)Cc2cccc(OC)c2OC)cc1S(=O)(=O)N1CCOCC1	Pf growth 48h inconclusive (no result: Shiga inhibitor, CHX counter, NS1 inh)
Cc1cc(NC(=O)c2ccc3nc(-c4ccccc4)c(-c4ccccc4)nc3c2)no1	Pf growth 96h 4.7µM, Pf growth 48h 5.2µM
COc1cccc(NC(=O)Nc2cc(C)ccc2OC)c1	none
Cc1ccc(S(=O)(=O)N(C)CC(=O)Nc2nnc(CC(C)C)s2)cc1	none
CCOc1ccc(CCNC(=O)c2ccc(CNS(=O)(=O)c3ccccc3)cc2)cc1OCC	Pf growth 96h 8.3µM, Pf growth 48h inconclusive
O=C(O)c1cc(-c2ccncc2)nc2ccccc12	none (no result: Pf growth 96h, Pf growth 48h, Shiga inhibitor, SARS PLP yeast, CHX counter)
COc1ccc(CCNC(=O)c2ccc(Br)cc2)cc1	none
CCN(CC)S(=O)(=O)c1ccc(N2CCCC2)c(NC(=O)c2ccc(OC)cc2OC)c1	Pf growth 96h inconclusive, Pf growth 48h 13.1µM (no result: NS1 inh)
CCN1C(=NCCOC)N[C@@H](c2ccccc2)[C@H](C(=O)OC)[C@H]1C	none
Cc1c(Cl)cccc1NC(=O)c1cc(C2CC2)on1	Shiga inhibitor 102, CHX counter 35 (no result: Pf growth 48h)
CC(=O)NC1(c2ccccc2)CCN(CC(=O)N2CCC(C)CC2)CC1	none
CC(C)(C)c1ccc(-c2nc3c(C#N)c(-c4ccc5c(c4)OCO5)ccn3n2)cc1	Pf growth 96h inconclusive, Pf growth 48h 8.3µM
Cc1cc(NC(=O)c2cccnc2)ccc1Br	Shiga inhibitor 44, CHX counter 31
CN(C)S(=O)(=O)c1ccc(C(=O)Nc2nc(-c3cc4ccccc4o3)cs2)cc1	Pf growth 96h inconclusive
Cc1snc(SCC(=O)c2ccc(F)cc2)c1C#N	Shiga inhibitor 105, CHX counter 34 (no result: NS1 inh)
COc1ccc(NC(=S)Nc2cccc(Cl)c2Cl)cc1OC	none (no result: NS1 inh)
Cc1cc(C)nc(N/N=C/c2cc(Br)ccc2O)n1	Pf growth 96h inconclusive, Pf growth 48h inconclusive, CHX counter 28
COC(=O)[C@@H]1CC[C@H](C)[C@@H](c2ccc(C)cc2)N1C(=O)c1ccc(/C=N/OC[C@@H](O)[C@H]2O[C@@H]3OC(C)(C)O[C@@H]3[C@H]2O)cc1	Pf growth 96h inconclusive, Pf growth 48h inconclusive
CN(C)/C=N/S(=O)(=O)c1cccn1-c1ncc(C(F)(F)F)cc1Cl	none
O=C(NC1CC1)C1=C[C@H](C2CCCCC2)C[C@H](OCc2ccc(CO)cc2)O1	Shiga inhibitor 35, CHX counter 13
CC(=Nc1cccc(C)c1)c1sc2ccccc2c1O	Shiga inhibitor 109, CHX counter 45
O=[N+]([O-])c1cccc(/C=N/n2cnnc2)c1O	none
CCc1ccc(C(O)(CC)C(CN2CCOCC2)c2ccccc2)cc1 (stereo not drawn)	Pf growth 48h 12µM
Cc1ccc(C(=O)NCCOc2ccc(Cl)cc2)cc1	Shiga inhibitor 51.1, CHX counter 31.6
COc1ccc(NS(=O)(=O)c2ccc(C)c(NC(=O)c3ccc(C)c(S(=O)(=O)N4CCOCC4)c3)c2)cc1	Pf growth 96h 14.7µM, Pf growth 48h inconclusive, NS1 inh inconclusive
COc1cccc2c(=O)n(CC(=O)NC3CCCC3)ccc12	CHX counter 24
Cc1ccc(S(=O)(=O)N2CCOCC2)cc1NC(=O)c1cc(-c2ccccn2)nc2ccccc12	Pf growth 96h inconclusive, Pf growth 48h 9.28µM
COc1ccc(/C=C2\SC(=S)N(CCC(=O)NC3CCCC3)C2=O)cc1OC	Pf growth 96h inconclusive
NC(=O)c1nsc(C(=O)N(c2ccccc2)C(C(=O)NC2CCCC2)c2cccs2)c1N (stereo not drawn)	Pf growth 96h inconclusive
COc1cc(C2NC(=S)NC(c3ccccc3)=C2C(C)=O)ccc1O (stereo not drawn)	none
CC[C@@]12CCCN3CCc4c(n(c5ccccc45)C(=O)C1)[C@H]32	Pf growth 96h 6.42µM, Pf growth 48h inconclusive (no result: Shiga inhibitor, SARS PLP yeast, CHX counter)
O=C(COc1ccccc1[N+](=O)[O-])N(C1CCCCC1)C1CCS(=O)(=O)C1 (stereo not drawn)	none (no result: Shiga inhibitor, CHX counter, NS1 inh)
COc1nc(N)nc(N)c1NS(=O)(=O)c1ccc(C)cc1	none
COc1ccc(C(CNC(=O)c2ccc3c(c2)OCCO3)N(C)C)cc1 (stereo not drawn)	none
C/C(=N\NC(=O)c1c(C)nc2ccccn12)c1cccc([N+](=O)[O-])c1	none (no result: NS1 inh)
O=C(Nc1ccncc1)C1c2ccccc2Oc2ccccc21	Pf growth 48h 5.9µM (no result: Pf growth 96h)
Cc1cccn2c(=O)c3cc(S(=O)(=O)c4ccccc4)c(=N)n(Cc4ccco4)c3nc12	Pf growth 48h inconclusive
Cc1nc(CS(=O)(=O)c2ccccc2)cc(Sc2ccc(Cl)cc2)n1	Pf growth 96h inconclusive, Pf growth 48h inconclusive, Shiga inhibitor 55, CHX counter 27
Cc1ccc(NC(=O)c2nnn(-c3cccc(C(F)(F)F)c3)c2N)cc1	Pf growth 96h 12µM (no result: NS1 inh)
CCc1ccc(NC(=O)NCCCN2CCCC2=O)cc1	Shiga inhibitor 31.2, CHX counter 27.7
NC(=O)O	none (no result: Pf growth 96h, Pf growth 48h, SARS PLP yeast, NS1 inh)
O=C(Nc1cccc(Cl)c1N1CCCC1)c1cccc(-c2cc3ccccc3oc2=O)c1	Pf growth 48h inconclusive, CHX counter 26
COc1ccc(/C=N/NC(=O)COc2cccc3ccccc23)c(C(=O)O)c1OC	Pf growth 96h inconclusive, NS1 inh inconclusive
Cc1cccc(CC(=O)NC2CCCCCC2)c1	CHX counter 14
C=CSc1sc(Cl)c(N2CCOCC2)c1[N+](=O)[O-]	Pf growth 48h 8.3µM
O=C(O)/C=C/c1ccccc1[N+](=O)[O-]	Pf growth 48h inconclusive
O=C(CN1C(=O)c2ccccc2S1(=O)=O)NCc1ccc2c(c1)OCO2	Pf growth 96h 9.3µM
CCC1CCCCN1C(=O)CSc1nnc(-c2cccs2)o1 (stereo not drawn)	Shiga inhibitor 88.5, CHX counter 28.8
O=C(CSc1ccc(F)cc1)NC(=O)NCc1ccccc1	none (no result: NS1 inh)
